Results: PubChem BioAssay AID1159580 (chemical genetic matrix, 2015)
In all, about 5,500 compounds went through this assay and about 2,000 (36%) were called active. Inconclusive results (about 18%) are left out. No stated cut-off is given here; in the data, active means normalized growth mostly below about 0.91 (no sharp cut-off); inconclusive means no clear call, values can overlap the other calls; inactive means mostly above about 0.92. Some of the results follow.

Test: chemical genetic growth profiling, strain panel (AID 1159580);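 further: tested at 20 µM; growth read once vehicle control cultures reached saturation at 30 °C; 1 = growth at the plate median or of vehicle wells; lower values mean less growth of the strain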
Conditions: growth OD

Measured: normalized growth

NC(C(=O)O)C(O)C(=O)O (stereo not drawn)
inactive: S. cerevisiae deletion strains, locus YJR066W, strain TOR1, hits give low values 0.994 | S. cerevisiae deletion strains, locus YJR075W, strain HOC1, hits give low values 1.01 | S. cerevisiae deletion strains, locus YKL009W, strain mrt4, hits give low values 1.02 | S. cerevisiae deletion strains, locus YKL068W, hits give low values 1.01 | S. cerevisiae deletion strains, locus YKL085W, strain MDH1 (second series), hits give low values 0.999 | S. cerevisiae deletion strains, locus YKL085W, strain MDH1, hits give low values 0.999 | S. cerevisiae deletion strains, locus YKL160W, strain elf1, hits give low values 0.974 | S. cerevisiae deletion strains, locus YKR001C, strain vps1, hits give low values 1.02 | S. cerevisiae deletion strains, locus YKR026C, strain gcn3, hits give low values 0.997 | S. cerevisiae deletion strains, locus YKR091W, strain srl3, hits give low values 0.984 | S. cerevisiae deletion strains, locus YLL001W, strain dnm1, hits give low values 0.987 | S. cerevisiae deletion strains, locus YLL026W, hits give low values 0.996 | S. cerevisiae deletion strains, locus YLL041C, strain sdh2, hits give low values 0.978 | S. cerevisiae deletion strains, locus YLR027C, strain aat2, hits give low values 0.998 | S. cerevisiae deletion strains, locus YLR039C, strain RIC1, hits give low values 1.02 | S. cerevisiae deletion strains, locus YLR058C, strain SHM2, hits give low values 1.01 | S. cerevisiae deletion strains, locus YLR102C, strain apc9, hits give low values 1.04 | S. cerevisiae deletion strains, locus YLR113W, strain HOG1, hits give low values 1.07 | S. cerevisiae deletion strains, locus YLR221C, strain rsa3, hits give low values 1.05 | S. cerevisiae deletion strains, locus YLR258W, strain gsy2, hits give low values 0.995 | S. cerevisiae deletion strains, locus YLR262C, strain YPT6 (second series), hits give low values 0.973 | S. cerevisiae deletion strains, locus YLR262C, strain YPT6, hits give low values 1.02 | S. cerevisiae deletion strains, locus YLR268W, strain sec22, hits give low values 1.07 | S. cerevisiae deletion strains, locus YLR320W, strain mms22, hits give low values 1.04 | S. cerevisiae deletion strains, locus YLR330W, strain CHS5, hits give low values 1.01 | S. cerevisiae deletion strains, locus YLR342W, strain FKS1 (second series), hits give low values 1 | S. cerevisiae deletion strains, locus YLR342W, strain FKS1, hits give low values 0.999 | S. cerevisiae deletion strains, locus YLR357W, strain rsc2, hits give low values 0.982 | S. cerevisiae deletion strains, locus YLR370C, strain arc18, hits give low values 0.988 | S. cerevisiae deletion strains, locus YLR371W, strain rom2, hits give low values 1.02 | S. cerevisiae deletion strains, locus YLR384C, strain iki3, hits give low values 0.981 | S. cerevisiae deletion strains, locus YLR418C, strain cdc73, hits give low values 1.03 | S. cerevisiae deletion strains, locus YML016C, strain PPZ1, hits give low values 1.01 | S. cerevisiae deletion strains, locus YML032C, strain rad52, hits give low values 1.02 | S. cerevisiae deletion strains, locus YML120C, strain ndi1, hits give low values 0.96 | S. cerevisiae deletion strains, locus YML124C, strain tub3, hits give low values 1.02 | S. cerevisiae deletion strains, locus YMR058W, strain fet3, hits give low values 0.99 | S. cerevisiae deletion strains, locus YMR078C, strain ctf18, hits give low values 1.04 | S. cerevisiae deletion strains, locus YMR125W, strain sto1, hits give low values 0.95 | S. cerevisiae deletion strains, locus YMR129W, hits give low values 1 | S. cerevisiae deletion strains, locus YMR205C, strain PFK2, hits give low values 0.966 | S. cerevisiae deletion strains, locus YMR223W, strain ubp8, hits give low values 1.03 | S. cerevisiae deletion strains, locus YMR231W, strain pep5, hits give low values 0.993 | S. cerevisiae deletion strains, locus YMR307W, strain GAS1, hits give low values 1.08 | S. cerevisiae deletion strains, locus YNL067W, strain RPL9B, hits give low values 1.01 | S. cerevisiae deletion strains, locus YNL071W, strain lat1, hits give low values 0.982 | S. cerevisiae deletion strains, locus YNL153C, strain GIM3, hits give low values 1.01 | S. cerevisiae deletion strains, locus YNL183C, strain NPR1, hits give low values 0.982 | S. cerevisiae deletion strains, locus YNL209W, strain ssb2, hits give low values 0.982 | S. cerevisiae deletion strains, locus YNL233W, strain BNI4, hits give low values 1.01 | S. cerevisiae deletion strains, locus YNL248C, strain rpa49, hits give low values 0.94 | S. cerevisiae deletion strains, locus YNL250W, strain rad50, hits give low values 1.05 | S. cerevisiae deletion strains, locus YNL271C, strain bni1, hits give low values 1.03 | S. cerevisiae deletion strains, locus YNL298W, strain CLA4, hits give low values 1.05 | S. cerevisiae deletion strains, locus YNL307C, strain MCK1, hits give low values 1.03 | S. cerevisiae deletion strains, locus YNL322C, strain KRE1 (second series), hits give low values 0.98 | S. cerevisiae deletion strains, locus YNR049C, strain mso1, hits give low values 0.981 | S. cerevisiae deletion strains, locus YNR052C, strain pop2, hits give low values 1.04 | S. cerevisiae deletion strains, locus YOL147C, strain pex11, hits give low values 1.02 | S. cerevisiae deletion strains, locus YOR001W, strain rrp6, hits give low values 1.01 | S. cerevisiae deletion strains, locus YOR061W, strain CKA2, hits give low values 1.01 | S. cerevisiae deletion strains, locus YOR069W, strain VPS5, hits give low values 1 | S. cerevisiae deletion strains, locus YOR070C, strain gyp1, hits give low values 1.03 | S. cerevisiae deletion strains, locus YOR080W, strain dia2, hits give low values 0.996 | S. cerevisiae deletion strains, locus YOR083W, strain WHI5, hits give low values 0.979 | S. cerevisiae deletion strains, locus YOR106W, strain vam3, hits give low values 0.956 | S. cerevisiae deletion strains, locus YOR136W, strain idh2, hits give low values 1.03 | S. cerevisiae deletion strains, locus YOR144C, strain elg1, hits give low values 1.02 | S. cerevisiae deletion strains, locus YOR184W, strain ser1, hits give low values 1.03 | S. cerevisiae deletion strains, locus YOR231W, strain MKK1, hits give low values 1.09 | S. cerevisiae deletion strains, locus YOR265W, strain rbl2, hits give low values 0.987 | S. cerevisiae deletion strains, locus YOR270C, strain vph1, hits give low values 1.01 | S. cerevisiae deletion strains, locus YOR290C, strain snf2, hits give low values 0.926 | S. cerevisiae deletion strains, locus YOR316C, strain cot1, hits give low values 1.02 | S. cerevisiae deletion strains, locus YPL051W, strain arl3, hits give low values 1 | S. cerevisiae deletion strains, locus YPL055C, strain LGE1, hits give low values 1.03 | S. cerevisiae deletion strains, locus YPL078C, strain atp4, hits give low values 0.949 | S. cerevisiae deletion strains, locus YPL106C, strain sse1, hits give low values 0.954 | S. cerevisiae deletion strains, locus YPL240C, strain hsp82, hits give low values 0.996 | S. cerevisiae deletion strains, locus YPL241C, strain CIN2, hits give low values 1 | S. cerevisiae deletion strains, locus YPL256C, strain CLN2, hits give low values 1.03 | S. cerevisiae deletion strains, locus YPR119W, strain clb2, hits give low values 1.02 | S. cerevisiae deletion strains, locus YPR141C, strain kar3, hits give low values 1.02 | S. cerevisiae deletion strains, locus YPR163C, strain tif3, hits give low values 1.03 | S. cerevisiae deletion strains, locus YPR167C, strain met16, hits give low values 1.02 | S. cerevisiae deletion strains, strain wtn01, hits give low values 1.03 | S. cerevisiae strains, strain wild type, hits give low values 1.01
active: S. cerevisiae deletion strains, locus YOL012C, strain htz1 1.88 [resistant]
